Source: PubChem BioAssay (EPA / NIEHS)
Inconclusive results are not listed. Activity calls are given as the source filed them. Rule for the calls, unless noted: active = hit-call score of the fitted dose curve at least 0.9, where 1 is the maximum; inactive = score below 0.9.

Columns and labels:
[1] = biological target: human RAR-related Orphan Receptor gamma (RORg), RORC (gene 6097) (UniProt P51449); assay: ATG_RORg_TRANS: Attagene TRANS-FACTORIAL HepG2 Assay for human RAR-related Orphan Receptor gamma (RORg) (AID 2283011; active = hit-call score of the fitted dose curve at least 0.9, where 1 is the maximum)
Sequence of human RAR-related Orphan Receptor gamma (RORg), RORC (gene 6097) (P51449 whole entry, looked up, the tested form may be a part): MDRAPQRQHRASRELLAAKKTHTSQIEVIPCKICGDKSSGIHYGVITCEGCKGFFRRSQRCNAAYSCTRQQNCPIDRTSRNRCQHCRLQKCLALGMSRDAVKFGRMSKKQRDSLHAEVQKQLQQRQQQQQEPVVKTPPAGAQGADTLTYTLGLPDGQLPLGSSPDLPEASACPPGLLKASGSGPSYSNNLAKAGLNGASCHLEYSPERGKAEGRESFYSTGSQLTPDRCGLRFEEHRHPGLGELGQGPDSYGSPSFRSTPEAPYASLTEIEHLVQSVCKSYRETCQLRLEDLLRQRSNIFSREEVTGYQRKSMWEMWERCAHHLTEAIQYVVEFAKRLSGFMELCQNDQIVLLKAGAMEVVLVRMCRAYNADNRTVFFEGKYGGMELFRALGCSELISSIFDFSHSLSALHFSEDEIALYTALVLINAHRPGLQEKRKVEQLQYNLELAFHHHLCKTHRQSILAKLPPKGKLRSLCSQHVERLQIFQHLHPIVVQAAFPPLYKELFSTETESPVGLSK
In short: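 Reporter transcripts from a transfected RORg-GAL4 chimera in HepG2 cells were quantified 24 h after dosing by RT-PCR, 6-FAM labelling, HpaI digestion and capillary electrophoresis; increases over DMSO baseline were fitted.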

[2] = biological target: Retinoic acid receptor RXR-alpha (Homo sapiens) (UniProt P19793); assay: ATG_RXRa_TRANS: Attagene TRANS-FACTORIAL HepG2 Assay for human Retinoid X Receptor alpha (RXRa) (AID 2283012; active = hit-call score of the fitted dose curve at least 0.9, where 1 is the maximum)
Sequence of Retinoic acid receptor RXR-alpha (Homo sapiens) (P19793 whole entry, looked up, the tested form may be a part): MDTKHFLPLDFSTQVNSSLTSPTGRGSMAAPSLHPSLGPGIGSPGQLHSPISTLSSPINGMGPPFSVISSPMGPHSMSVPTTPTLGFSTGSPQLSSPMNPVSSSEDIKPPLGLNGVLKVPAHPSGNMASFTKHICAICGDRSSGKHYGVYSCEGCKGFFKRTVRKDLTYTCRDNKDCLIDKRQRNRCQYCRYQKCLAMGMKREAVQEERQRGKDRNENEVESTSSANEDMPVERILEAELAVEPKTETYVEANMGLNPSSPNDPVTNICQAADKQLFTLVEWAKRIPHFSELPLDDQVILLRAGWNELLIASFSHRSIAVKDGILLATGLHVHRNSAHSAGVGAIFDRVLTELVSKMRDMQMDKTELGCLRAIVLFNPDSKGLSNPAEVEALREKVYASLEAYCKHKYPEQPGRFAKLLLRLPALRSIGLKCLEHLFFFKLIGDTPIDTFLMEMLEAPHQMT
In short: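 Cells (HepG2) carried transiently transfected GAL4-responsive reporter units. Following a 24 h chemical incubation, reporter mRNA induction was read via RT-PCR fragment analysis; DMSO served as negative control and baseline.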

[3] = biological target: human Retinoid X Receptor beta (RXRb), RXRB (gene 6257) (UniProt P28702); assay: ATG_RXRb_TRANS: Attagene TRANS-FACTORIAL HepG2 Assay for human Retinoid X Receptor beta (RXRb) (AID 2283013; active = hit-call score of the fitted dose curve at least 0.9, where 1 is the maximum)
Sequence of human Retinoid X Receptor beta (RXRb), RXRB (gene 6257) (P28702 whole entry, looked up): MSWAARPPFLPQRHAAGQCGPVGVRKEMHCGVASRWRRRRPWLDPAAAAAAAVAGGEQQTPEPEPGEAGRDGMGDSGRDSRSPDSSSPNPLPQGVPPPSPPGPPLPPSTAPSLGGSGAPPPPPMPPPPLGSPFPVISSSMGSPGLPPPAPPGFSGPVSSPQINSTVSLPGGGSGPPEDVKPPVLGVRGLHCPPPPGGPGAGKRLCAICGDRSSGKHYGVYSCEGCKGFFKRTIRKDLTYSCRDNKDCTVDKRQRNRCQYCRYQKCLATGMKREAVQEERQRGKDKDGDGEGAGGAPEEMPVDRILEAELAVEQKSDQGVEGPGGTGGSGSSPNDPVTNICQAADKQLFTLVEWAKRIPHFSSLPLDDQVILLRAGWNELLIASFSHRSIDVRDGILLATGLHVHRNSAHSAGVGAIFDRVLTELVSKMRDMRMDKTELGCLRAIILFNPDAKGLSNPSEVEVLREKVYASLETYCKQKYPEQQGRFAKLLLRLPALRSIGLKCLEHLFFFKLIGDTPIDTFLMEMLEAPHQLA
In short: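 Multiplexed TRANS reporter assay in HepG2; 24 h dosing; reporter mRNA by RT-PCR/CE fluorescence; gain-of-signal relative to DMSO.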

[4] = read-out: E-selectin (Homo sapiens) (UniProt P16581); assay: BSK_3C_Eselectin: BioMAP Diversity Plus: 3C Assay for Eselectin Biomarker Activity (AID 2283015); conditions: primary human endothelial cells (HUVEC); actives raise or lower the signal
In short: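 E-selectin ELISA readout, fitted bidirectionally relative to DMSO, taken 24 h post-dosing in HUVEC cultures of the 3C system. Overt cytotoxicity tracked with sulforhodamine B staining of parallel wells.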

[5] = read-out: Interleukin-1 alpha (IL1a), IL1A (gene 3552); assay: BSK_BE3C_IL1a: BioMAP Diversity Plus: BE3C Assay for Interleukin-1 alpha (IL1a) Biomarker Activity (AID 2283016); conditions: primary human bronchial epithelial cells; actives raise or lower the signal
In short: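 Cultures of primary human bronchial epithelial cells receive test chemical. After 24 h, IL-1a is quantified by ELISA, while parallel wells are fixed in TCA and SRB-stained for total protein. Changes in either direction are fitted relative to DMSO.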

[6] = read-out: Monocyte Chemoattractant Protein-1 (MCP1), CCL2 (gene 6347); assay: BSK_3C_MCP1: BioMAP Diversity Plus: 3C Assay for Monocyte Chemoattractant Protein-1 (MCP1) Biomarker Activity (AID 2283017); conditions: primary human endothelial cells (HUVEC); actives raise or lower the signal
In short: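 MCP-1 was measured by ELISA 24 h after dosing in primary HUVEC 3C cultures and fitted in both directions relative to DMSO; cytotoxicity was checked by SRB total-protein staining in parallel wells.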

[7] = read-out: Human Leukocyte Antigen - DR isotype (HLADR), HLA-DRA (gene 3122); assay: BSK_3C_HLADR: BioMAP Diversity Plus: 3C Assay for Human Leukocyte Antigen - DR isotype (HLADR) Biomarker Activity (AID 2283019); conditions: primary human endothelial cells (HUVEC); actives raise or lower the signal
In short: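 Bidirectional fitting against DMSO was applied to the HLA-DR ELISA signal from human umbilical vein endothelial cells, 24 h post-dose. Cytotoxicity came from parallel SRB total-protein staining; 3C proliferation was counted by SRB at 48 h.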

[8] = read-out: Interleukin-8 (IL8), CXCL8 (gene 3576); assay: BSK_3C_IL8: BioMAP Diversity Plus: 3C Assay for Interleukin-8 (IL8) Biomarker Activity (AID 2283020); conditions: primary human endothelial cells (HUVEC); actives raise or lower the signal
In short: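 Human vascular endothelial cells (umbilical vein) in the 3C system; IL-8 level detected by ELISA at 24 h post-dose, with DMSO as baseline.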

[9] = read-out: Monokine induced gamma interferon (MIG), CXCL9 (gene 4283); assay: BSK_3C_MIG: BioMAP Diversity Plus: 3C Assay for Monokine induced gamma interferon (MIG) Biomarker Activity (AID 2283021); conditions: primary human endothelial cells (HUVEC); actives raise or lower the signal;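 for AC50: MIG protein level measured by immunoassay in the treated endothelial cultures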
In short: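 After 24 h of treatment, human umbilical vein endothelial cultures (3C system) had their MIG biomarker level determined by ELISA, with DMSO serving as negative control.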

[10] = biological target: human Vitamin D Receptor (VDR), VDR (gene 7421) (UniProt P11473); assay: ATG_VDR_TRANS: Attagene TRANS-FACTORIAL HepG2 Assay for human Vitamin D Receptor (VDR) (AID 2283022; active = hit-call score of the fitted dose curve at least 0.9, where 1 is the maximum)
Sequence of human Vitamin D Receptor (VDR), VDR (gene 7421) (P11473 whole entry, looked up, the tested form may be a part): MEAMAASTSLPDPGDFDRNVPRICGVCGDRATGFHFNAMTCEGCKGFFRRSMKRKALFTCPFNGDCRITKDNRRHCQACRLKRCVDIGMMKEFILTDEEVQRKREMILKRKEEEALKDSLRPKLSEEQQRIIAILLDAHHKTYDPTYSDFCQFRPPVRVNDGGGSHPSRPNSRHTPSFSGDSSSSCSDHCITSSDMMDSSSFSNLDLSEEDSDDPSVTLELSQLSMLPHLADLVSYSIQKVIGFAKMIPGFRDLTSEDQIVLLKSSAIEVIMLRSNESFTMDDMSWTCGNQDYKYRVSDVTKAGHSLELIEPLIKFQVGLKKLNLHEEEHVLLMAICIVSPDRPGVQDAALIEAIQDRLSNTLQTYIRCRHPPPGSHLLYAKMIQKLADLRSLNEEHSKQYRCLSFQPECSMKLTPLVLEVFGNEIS
In short: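 Transactivation by an exogenous VDR-Gal4 chimera in transiently transfected HepG2 cells was measured as reporter transcript level 24 hours after chemical treatment. RT-PCR products were analysed by capillary electrophoresis and fitted in the positive direction relative to DMSO.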

[11] = BSK_3C_SRB: Viability Assessment in the BioMAP Diversity Plus: 3C Assay (AID 2283023); conditions: primary human endothelial cells (HUVEC);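 note: fitted both ways against DMSO so a hit may be signal rise or drop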
In short: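 Cytotoxicity readout in parallel HUVEC 3C cultures: after 24 h compound exposure, cells fixed with 10% TCA, stained with 0.1% SRB and read at 560 nm. Gain or loss relative to DMSO fitted.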

[12] = read-out: Matrix Metallopeptidase 1 (MMP1), MMP1 (gene 4312); assay: BSK_BE3C_MMP1: BioMAP Diversity Plus: BE3C Assay for Matrix Metallopeptidase 1 (MMP1) Biomarker Activity (AID 2283024); conditions: primary human bronchial epithelial cells; actives raise or lower the signal
In short: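 Dose cells, wait 24 h, run MMP1 ELISA; cells are human bronchial epithelial primaries. Both increases and decreases relative to DMSO counted.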

[13] = BSK_3C_Vis: BioMAP Diversity Plus: 3C Assay for Morphology Visualization (AID 2283025); conditions: primary human endothelial cells (HUVEC);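 note: fitted both ways so gain or loss versus DMSO counts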;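 for AC50: light microscopy image of cell morphology used as background control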
In short: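 Endothelial cells from human umbilical vein were treated with test chemicals for 24 h and inspected by light microscopy for changes in cell conformation.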

[14] = read-out: Pselectin, SELP (gene 6403); assay: BSK_4H_Pselectin: BioMAP Diversity Plus: 4H Assay for Pselectin Biomarker Activity (AID 2283026); conditions: primary human endothelial cells (HUVEC); actives raise or lower the signal
In short: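 Human vascular endothelium from umbilical vein; P-selectin measured by ELISA at 24 h post-dose, with cytotoxicity checked by sulforhodamine B total-protein staining in parallel cultures (0.1% SRB after 10% TCA fixation, read at 560 nm).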

[15] = BSK_4H_SRB: Viability Assessment in the BioMAP Diversity Plus: 4H Assay (AID 2283027); conditions: primary human endothelial cells (HUVEC);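 note: cells exposed to compound for 24 h before staining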;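 for AC50: curves fitted both ways versus DMSO so AC50 may be loss or gain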
In short: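 Human umbilical vein endothelial cells were dosed with chemical and, after 24 h, fixed with 10% TCA, stained with 0.1% sulforhodamine B, and read at 560 nm to give total protein as a cytotoxicity measure. Bidirectional fitting relative to DMSO control.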

[16] = BSK_BE3C_SRB: Viability Assessment in the BioMAP Diversity Plus: BE3C Assay (AID 2283028); conditions: primary human bronchial epithelial cells;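 for AC50: fitted both ways so AC50 may mark signal gain or loss versus DMSO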
In short: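 Cytotoxicity read-out: SRB (0.1%) staining of TCA-fixed (10%) human lung bronchial epithelial cells, absorbance 560 nm, 24 h post-dosing. Curves fitted both directions relative to DMSO.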

[17] = read-out: Thrombomodulin, THBD (gene 7056); assay: BSK_3C_Thrombomodulin: BioMAP Diversity Plus: 3C Assay for Thrombomodulin Biomarker Activity (AID 2283029); conditions: primary human endothelial cells (HUVEC); actives raise or lower the signal
In short: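 Thrombomodulin ELISA, human primary HUVEC, 24 h post-dose; data fitted in both directions relative to DMSO.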

[18] = read-out: Urokinase-type plasminogen activator receptor (uPAR), PLAUR (gene 5329); assay: BSK_4H_uPAR: BioMAP Diversity Plus: 4H Assay for Urokinase-type plasminogen activator receptor (uPAR) Biomarker Activity (AID 2283030); conditions: primary human endothelial cells (HUVEC); actives raise or lower the signal
In short: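 uPAR level read by ELISA on HUVEC cultures (BioMAP 4H) 24 h post-dosing, analyzed for gain or loss relative to DMSO. Parallel SRB staining assessed overt cytotoxicity.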

[19] = read-out: Monocyte Chemoattractant Protein-1 (MCP1), CCL2 (gene 6347); assay: BSK_4H_MCP1: BioMAP Diversity Plus: 4H Assay for Monocyte Chemoattractant Protein-1 (MCP1) Biomarker Activity (AID 2283018); conditions: primary human endothelial cells (HUVEC); actives raise or lower the signal
In short: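 Readout: MCP-1 ELISA on compound-treated HUVEC, sampled 24 h post-dosing. Baseline and negative control DMSO; bidirectional fit. Overt toxicity checked alongside by sulforhodamine B protein staining at time of biomarker measurement.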

[20] = biological target: human Thyroid Receptor alpha (THRa1), THRA (gene 7067) (UniProt P10827); assay: ATG_THRa1_TRANS: Attagene TRANS-FACTORIAL HepG2 Assay for human Thyroid Receptor alpha (THRa1) (AID 2283014; active = hit-call score of the fitted dose curve at least 0.9, where 1 is the maximum)
Sequence of human Thyroid Receptor alpha (THRa1), THRA (gene 7067) (P10827 whole entry, looked up, the tested form may be a part): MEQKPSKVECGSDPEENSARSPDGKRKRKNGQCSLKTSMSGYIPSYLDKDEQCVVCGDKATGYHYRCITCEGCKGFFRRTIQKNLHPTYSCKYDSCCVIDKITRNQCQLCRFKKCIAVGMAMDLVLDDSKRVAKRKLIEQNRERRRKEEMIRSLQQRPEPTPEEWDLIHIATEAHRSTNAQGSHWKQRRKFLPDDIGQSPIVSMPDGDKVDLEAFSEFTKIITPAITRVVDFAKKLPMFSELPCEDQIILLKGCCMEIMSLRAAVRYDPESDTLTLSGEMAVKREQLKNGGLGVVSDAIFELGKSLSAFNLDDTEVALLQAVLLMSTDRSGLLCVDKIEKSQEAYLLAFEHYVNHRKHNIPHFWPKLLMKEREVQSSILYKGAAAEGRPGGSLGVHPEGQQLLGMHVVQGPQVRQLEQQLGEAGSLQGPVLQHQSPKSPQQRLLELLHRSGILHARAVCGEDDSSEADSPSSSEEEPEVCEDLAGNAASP
In short: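 Transcripts from GAL4-UAS-driven reporters, measured after 24 h compound exposure by RT-PCR plus capillary electrophoresis of 6-FAM-labeled fragments, were fitted for gain of signal relative to DMSO. Cells: transiently transfected HepG2 expressing NR-Gal4 chimeras.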

Measured: AC50

Sequence of E-selectin (Homo sapiens) (P16581 whole entry, looked up): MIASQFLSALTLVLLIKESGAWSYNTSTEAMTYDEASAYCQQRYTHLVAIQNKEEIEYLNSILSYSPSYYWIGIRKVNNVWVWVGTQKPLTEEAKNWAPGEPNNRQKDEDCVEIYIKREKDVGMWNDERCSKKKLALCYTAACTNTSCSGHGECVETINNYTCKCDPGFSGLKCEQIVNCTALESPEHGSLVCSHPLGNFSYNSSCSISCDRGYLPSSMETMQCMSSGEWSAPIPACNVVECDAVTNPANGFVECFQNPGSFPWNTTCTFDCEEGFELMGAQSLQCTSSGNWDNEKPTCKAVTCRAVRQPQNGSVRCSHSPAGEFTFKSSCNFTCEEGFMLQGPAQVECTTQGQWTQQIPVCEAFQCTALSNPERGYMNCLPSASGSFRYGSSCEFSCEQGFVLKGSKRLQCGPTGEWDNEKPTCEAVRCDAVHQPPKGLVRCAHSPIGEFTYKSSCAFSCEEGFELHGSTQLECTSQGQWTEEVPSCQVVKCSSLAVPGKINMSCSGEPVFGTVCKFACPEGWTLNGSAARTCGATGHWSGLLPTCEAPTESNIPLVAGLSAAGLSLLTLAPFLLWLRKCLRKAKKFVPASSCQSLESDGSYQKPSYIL

Cc1ncc(CO)c(CO)c1O
inactive: [1] | [2] | [3] | [4] | [5] | [6] | [7] | [8] | [9] | [10] | [11] | [12] | [13] | [14] | [15] | [16] | [17] | [18]

OC12N=C(c3ccccc3)SC1Cc1cc(Cl)ccc12 (stereo not given)
inactive: [1] | [2] | [3] | [4] | [5] | [19] | [8] | [9] | [10] | [13] | [14] | [15] | [16] | [17] | [18]
active: [7] 33.8 µM | [11] 28.1 µM | [12] 15.3 µM

CCO[Si](CCCNC(N)=O)(OCC)OCC
inactive: [1] | [2] | [3] | [4] | [5] | [6] | [19] | [7] | [9] | [10] | [11] | [12] | [13] | [14] | [15] | [16] | [17] | [18]

NCc1cccc(C2CCN(C(=O)c3ccc(C#Cc4ccccc4F)o3)CC2)c1
inactive: [1] | [2] | [3] | [20] | [10]
active: [4] 35.6 µM | [5] 15 µM | [19] 20 µM | [7] 11.3 µM | [8] 23.1 µM | [9] 36.2 µM | [11] 11 µM | [12] 28.2 µM | [13] 13.3 µM | [14] 13.3 µM | [15] 15.1 µM | [16] 15.4 µM | [17] 12.7 µM | [18] 23.2 µM

CC(O)CC(C)(C)O (stereo not given)
inactive: [1] | [2] | [3] | [20] | [4] | [5] | [7] | [9] | [10] | [11] | [12] | [13] | [14] | [15] | [16] | [17] | [18]

CC(C)(O)c1ccc(CNC(=O)c2cccnc2Oc2ccc3nonc3c2)cc1
inactive: [1] | [2] | [3] | [4] | [5] | [7] | [8] | [9] | [10] | [11] | [12] | [13] | [14] | [15] | [16] | [17] | [18]

O=C1CCC(C2CCCCC2)CC1
active: [12] 12.6 µM
inactive: [1] | [2] | [3] | [20] | [4] | [5] | [6] | [7] | [9] | [10] | [11] | [13] | [14] | [15] | [16] | [17] | [18]

COc1cc(C(=O)NC2CCN(C)CC2)ccc1Nc1ncc2c(n1)N(C1CCCC1)CC(F)(F)C(=O)N2C
active: [4] 17.2 µM | [5] 10.2 µM | [19] 5.15 µM | [7] 4.47 µM | [8] 7.74 µM | [9] 19.2 µM | [11] 18.6 µM | [12] 7.76 µM | [13] 18.6 µM | [14] 3.57 µM | [15] 13.5 µM | [16] 28.2 µM | [18] 7.45 µM
inactive: [1] | [2] | [3] | [20] | [10] | [17]

Clc1cc(Cl)c2c(c1)N=C1CCCCCN1C2
inactive: [1] | [2] | [4] | [5] | [6] | [19] | [7] | [8] | [9] | [11] | [12] | [13] | [14] | [15] | [16] | [17] | [18]

CC(=O)N1CCN(c2ccc(OC[C@H]3CO[C@](Cn4ccnc4)(c4ccc(Cl)cc4Cl)O3)cc2)CC1
inactive: [1] | [4] | [5] | [10] | [12] | [16] | [17]
active: [6] 31.9 µM | [7] 25.2 µM | [9] 34.5 µM | [11] 29.1 µM | [13] 37.5 µM | [14] 14.8 µM | [15] 29.6 µM | [18] 32.9 µM

C[C@]12CC[C@@H]3c4ccc(O)cc4CC[C@H]3[C@@H]1CC[C@H]2O
active: [4] 8.58 µM | [6] 14.3 µM | [7] 21.3 µM | [11] 12.4 µM | [13] 20.7 µM | [15] 9.1 µM | [18] 12.8 µM
inactive: [1] | [2] | [3] | [20] | [5] | [9] | [10] | [12] | [14] | [16] | [17]

O=C(O)c1ccccc1-n1cc(C(=O)O)c(=O)c2cc(Nc3c(F)cc(F)cc3Cl)c(Cl)cc21
inactive: [1] | [20] | [4] | [5] | [7] | [9] | [11] | [12] | [13] | [14] | [15] | [16] | [17] | [18]

Cc1cccc2ccccc12
inactive: [1] | [2] | [3] | [20] | [4] | [5] | [7] | [9] | [10] | [11] | [12] | [13] | [14] | [15] | [16] | [17] | [18]
